This note sets out measurements from the supplement of paper PMC7057948, “A genome-wide approach for identification and characterisation of metabolite-inducible systems” (Nature Communications, 2020).
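Also: RFP excited at 585 nm with emission read at 620 nm, culture medium blanks subtracted from fluorescence and absorbance prior to normalisation.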

This assay deals with heterologous inducible system pEH086 (rhamnose/acrylate/cumate/itaconate set). As to the kind of experiment: relative induction of RFP reporter vs primary effector (background-corrected); higher = stronger activation of the biosensor. The following applies: inducer concentration 5 mM; 6 h; Cupriavidus necator H16; minimal medium + 0.4% gluconate. How it is done: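 C. necator H16 strains, each carrying one of 21 transcription factor/inducible promoter–mRFP biosensor plasmids, were grown in minimal medium in 96-well plates (robotic platform). Each was exposed to 46 structurally or metabolically related compounds at 5 mM at 30 °C. OD-normalised RFP fluorescence was read 6 h later and expressed as relative induction (%) = 100 × (FL compound − FL uninduced)/(FL primary inducer − FL uninduced); mean of n=4.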
In the case of `O=CC(=O)O` [glyoxylate], the “relative induction of RFP reporter” value was found to be 0.035%. The same measure for `CCC(=O)O` [propanoate]: -0.0388%; for `O=C(O)/C=C/C(=O)O` [fumarate]: 0.533%; for `O=C(O)C[C@H](O)C(=O)O` [L-malate]: 0.726%.

In the case of `O=C(O)/C=C\C=C/C(=O)O` [cis,cis-muconate], the “relative induction of RFP reporter” value worked out at 0.0837%. In the case of `O=C(O)c1cccnc1` [nicotinate] it was 0.0778%; in that of `Oc1ccccc1O` [catechol], -0.178%. In the case of `O=C(O)[C@@H](O)[C@@H](O)[C@H](O)[C@@H](O)C(=O)O` [glucarate] it was 0.127%; in that of `O=C(O)c1ccc(O)cc1` [4-hydroxybenzoate], 0.318%; in that of `O=C(O)C(O)c1ccccc1` (configuration not stated) [mandelic acid], 0.563%. In the case of `O=c1cc[nH]c(=O)[nH]1` [uracil], the “relative induction of RFP reporter” value was found to be 0.875%. The same measure for `O=C(O)C(O)C(=O)O` [tartronic acid]: 0.0674%.
